The source made the active and inactive calls.
Key:
[1] = A549 cell viability effects, profiling panel, calcein-AM fluorescence, 48 h, basal (AID 1162); settings: higher = more signal
[2] = adipocyte viability effects, profiling panel, cell-based, 3T3-L1 adipocytes, calcein-AM fluorescence, 48 h, basal (AID 1163); settings: 3T3-L1 adipocytes viability, higher = more signal
[3] = HepG2 cell viability effects, profiling panel, calcein-AM fluorescence, 48 h, basal (AID 1164); settings: higher = more signal
[4] = MM1S cell viability effects, profiling panel, calcein-AM fluorescence, 48 h, basal (AID 1165); settings: higher = more signal;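 further: viability of MM1S multiple myeloma cells under basal unstimulated conditions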
[5] = basal RPMI8226 viability, no added stimulus, profiling panel, cell-based, calcein-AM fluorescence, 48 h, PK04 Diversity Set (AID 1166); settings: RPMI8226 myeloma viability, higher = more signal;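 further: cells grown under basal conditions without added stimulus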
[6] = basal HepG2 mitochondrial membrane potential changes, profiling panel, cell-based, JC-1 fluorescence, 24 h, 100 nL compound (AID 1167); settings: higher = more signal
[7] = basal 3T3-L1 adipocyte mitochondrial potential changes, profiling panel, cell-based, JC-1 fluorescence, 3T3-L1 adipocytes, 24 h, 100 nL compound (AID 1168); settings: JC-1 mitochondrial fluorescence, higher = more signal, called active from +8 up or from −8 down
[8] = basal RPMI8226 mitochondrial membrane potential changes, profiling panel, cell-based, JC-1 fluorescence, 24 h, 100 nL compound (AID 1169); settings: RPMI8226 myeloma, JC-1 mitochondrial potential fluorescence, higher = more signal
[9] = basal MM1S mitochondrial membrane potential changes, profiling panel, cell-based, JC-1 fluorescence, 24 h, 100 nL compound (AID 1170); settings: higher = more signal
[10] = A549 lung cancer cell viability effects, profiling panel, resazurin fluorescence, 24 h, PK04 Diversity Set (AID 1171); settings: higher = more signal, called active from +8 up or from −8 down
Further: test concentration not given here.

Row | Structure (SMILES) | z-score [1] | z-score [2] | z-score [3] | z-score [4] | z-score [5] | z-score [6] | z-score [7] | z-score [8] | z-score [9] | z-score [10]
1 | CCN1C(=O)[C@H]2[C@H]3[C@H](O)[C@H](O)CC(=NO[C@H](C)c4cn([C@H](CO)Cc5ccccc5)nn4)[C@@H]3CC[C@H]2C1=O | 1.01 | -0.922 | 0.211 | -0.824 | 0.065 | -0.471 | -1.16 (inactive) | 0.271 | -0.343 | -1.13 (inactive)
2 | CC(=O)OC[C@H]1O[C@H](CC=NOC[C@@H](O)COCc2ccco2)C=C[C@@H]1OC(C)=O | 1.04 | -0.0657 | 0.341 | -0.175 | -0.498 | 0.186 | 0.998 (inactive) | -0.198 | -1.01 | 0.0719 (inactive)
3 | CCOC(=O)[C@H](CC(C)C)NC(=O)CCC1CC(OC(=O)NCCc2ccc(F)cc2)CC2(CCCC(COC(=O)NCc3cccc4ccccc34)O2)O1 (stereo not given in full) | -0.491 | -0.679 | -2.03 | -3.43 | -3.14 | 0.26 | -0.0268 (inactive) | 0.219 | -1.56 | 1.15 (inactive)
4 | COc1ccc(O[C@H]2C=C[C@@H](c3ccccc3)O[C@@H]2CON=C(C)CCN2CCCc3nc(C)c(C)cc32)cc1 | 0.0505 | -0.351 | -0.491 | -2.13 | -2.37 | 2.98 | -0.853 (inactive) | 0.414 | -0.294 | 0.154 (inactive)
5 | CC(CCN1CCCc2nc(C)c(C)cc21)=NOC[C@@H](C)[C@H](OCc1ccccc1)C(C)C | 0.803 | 1.05 | 1.18 | -2.37 | 0.0389 | 1.94 | -0.584 (inactive) | 0.395 | -1.46 | -0.602 (inactive)
6 | COC(=O)[C@@H]1CC[C@H](C)[C@@H](c2ccc(C)cc2)N1C(=O)c1ccc(C=NO[C@@H](C)c2cc(-c3c(C)cc(C)cc3C)no2)cc1 | 0.203 | -0.576 | 1.38 | -0.56 | 0.148 | 3.24 | 0.161 (inactive) | 0.239 | -0.749 | -0.462 (inactive)
7 | COC(=O)[C@@H]1CC[C@H](C)[C@@H](c2ccc(C)cc2)N1C(=O)c1ccc(C=NOC[C@@H](O)[C@H]2O[C@@H]3OC(C)(C)O[C@@H]3[C@H]2O)cc1 | 0.685 | -0.175 | -0.827 | -0.546 | -0.525 | -0.874 | -0.269 (inactive) | -1 | -0.732 | -0.089 (inactive)
8 | CC(C)=NO[C@@H](C)c1cn([C@H](CO)Cc2ccccc2)nn1 | 0.308 | 0.343 | 1.17 | 0.182 | -0.428 | 0.614 | 0.0209 (inactive) | 0.386 | 0.514 | -1.35 (inactive)
9 | COc1ccc(COC(=O)NN=C2C[C@@H](O)[C@@H](O)[C@@H]3[C@@H]4C(=O)N(c5cccc(Oc6ccccc6)c5)C(=O)[C@@H]4CC[C@H]23)cc1 | -0.777 | 0.487 | -0.634 | 0.0646 | -1.2 | 0.89 | -1.78 (inactive) | 0.197 | -1.73 | 1.29 (inactive)
10 | CCN1C(=O)[C@H]2[C@H]3[C@H](O)[C@H](O)CC(=NOCC(C)C)[C@H]3CC[C@H]2C1=O | -0.124 | -0.574 | -0.391 | 0.199 | 0.286 | -0.584 | -0.977 (inactive) | 0.0664 | -0.86 | -0.348 (inactive)
11 | CC(C)=CCCC(C)=CCON=C1C[C@@H](O)[C@@H](O)[C@@H]2[C@@H]3C(=O)N(c4cccc(Oc5ccccc5)c4)C(=O)[C@@H]3CC[C@H]12 | 0.0267 | -0.796 | 0.285 | -1.97 | 0.504 | -0.253 | 0.496 (inactive) | -0.203 | -0.907 | 0.533 (inactive)
12 | CCCNC(=O)OC[C@H]1O[C@H](CCON=C[C@@H](NS(=O)(=O)c2ccc(C)cc2)[C@H](C)C=CCC(=O)OC)C=C[C@@H]1Oc1ccc(OC)cc1 | -0.321 | 0.973 | -1.18 | -0.0312 | -0.773 | 0.421 | -2.4 (inactive) | -0.806 | 0.364 | 0.141 (inactive)
13 | C#CCCCON=C1C[C@@H](O)[C@@H](O)[C@@H]2[C@@H]3C(=O)N(C[C@@H]4CCCO4)C(=O)[C@@H]3CC[C@@H]12 | 0.137 | 1.22 | -0.396 | 0.476 | -0.0761 | -0.444 | 0.27 (inactive) | -0.193 | -0.485 | 0.0354 (inactive)
14 | CCCC[C@H]1CN2[C@@H](CC[C@@H](C)[C@@H]2c2ccc(Br)cc2)C(=O)O1 | 0.214 | 0.544 | -0.189 | -0.256 | -0.238 | 0.13 | -0.206 (inactive) | -0.221 | 0.94 | 0.8 (inactive)
15 | CCOC(=O)CCN1C(=O)[C@H]2[C@H]3[C@H](O)[C@H](O)CC(=NNC(=O)OCc4ccc(OC)cc4)[C@H]3CC[C@H]2C1=O | -0.185 | -0.385 | -0.0426 | -0.885 | -0.87 | -0.146 | -0.447 (inactive) | -0.207 | -0.387 | -0.495 (inactive)
16 | O=C1[C@H]2[C@H]3[C@H](O)[C@H](O)CC(=NOC[C@@H](O)COCc4ccco4)[C@@H]3CC[C@H]2C(=O)N1Cc1ccccc1 | -0.355 | -0.886 | -0.297 | 0.727 | 0.693 | -0.083 | -0.278 (inactive) | -0.271 | -0.782 | 1.06 (inactive)
17 | COC(=O)[C@H](Cc1ccccc1)NC(=O)[C@@H](C)CO | -0.457 | 0.802 | -0.196 | -2.56 | -2.56 | 0.892 | -0.218 (inactive) | -0.186 | -0.209 | -0.234 (inactive)
